# Screening results (PubChem)
# This is one part of a sample in which hits are shown more often than they occur.
# DT40 TDP1 no CPT: qHTS for Inhibitors of human tyrosyl-DNA phosphodiesterase 1 (TDP1): qHTS in cells in absence of CPT. hit rate 15% among 420,000. DT40 Tdp1-/- hTDP1 cells, no CPT, ATP luminescence, 48 h. Potency, µM (highest dose often 46.2 µM), without a hit: top-dose activity change, negative = growth inhibition, most hits filed as inhibitors; also: potency is read from the fitted curve at half-maximal effect; nearly all actives have a fitted effect of over 55% in size
#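 DT40 Tdp1-/-;hTDP1 cells, no CPT (DMSO vehicle only), 400 cells/well; compounds pin-transferred; ≥48 hr, 37 °C; CellTiter-Glo 30 min RT dark, luminescence read.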
# 12-LOX inh: blocks human arachidonate 12S-lipoxygenase; Potency, µM (titrated, usually from 108 µM), without a hit: at the highest dose activity change, negative = inhibition, hits mostly inhibitors; purified 12hLO, xylenol orange hydroperoxide absorbance; AID 1671190; hit rate 1.1% among 580,000; also: potency is read from the fitted curve at half-maximal effect
#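 Purified human 12hLO (150 nM final) in 25 mM Hepes, 0.01% Triton X-100, pH 7.0 was preincubated 15 min at room temperature with compound. Then 40 uM arachidonic acid was added, 30 min. Hydroperoxide was read by Fe-XO absorbance ratio 573/405 nm.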
# HT1080 IDH1KD tx: toxicity to HT-1080 IDH1 knockdown cells (counter line). HT-1080 IDH1 knockdown viability, ATP luminescence, 48 h. Potency, µM (doses to about 46.1 µM), without a hit: at the highest dose activity, negative = toxicity, hits mostly cytotoxic. hit rate 2% among 360,000;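 also: potency is read from the fitted curve at half-maximal effect; 0% = DMSO wells and -100% = cell-free medium wells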
#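 Knockdown cells (IDH1KD HT-1080) received compounds 2 h after plating at 750 cells/well and were kept 48 h at 37 °C in 5% FBS RPMI. A CellTiter-Glo luminescence read gave % activity for curve fitting.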
# TDP1 cell CPT: DT40-hTDP1 cell growth loss with CPT; chicken DT40 Tdp1-/-;hTDP1 cells + 20 nM CPT, ATP luminescence, 48 h; Potency, µM (highest dose often 46.2 µM), for inactives: at the top dose activity change, negative = growth inhibition, usual class: inhibitors; hit rate 12% among 420,000; AID 686979; also: potency is read from the fitted curve at half-maximal effect; nearly all actives have a fitted effect of over 55% in size
#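 Chicken DT40 Tdp1-/- cells stably complemented with human TDP1 were seeded at 400 cells/well in medium containing 20 nM camptothecin, exposed to pin-transferred compounds, and grown at 37 °C for at least 48 hr. Viability was read as ATP luminescence.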
# IL-1B inflam inh: inhibitors of inflammasome signaling (IL-1 beta secretion). THP-1 LPS/ATP IL-1B secretion, AlphaLISA, 16 h; stronger effect = lower value. activity change, % at 57.5 µM. hit rate 4.7% among 360,000; in the data active = activity change below about -50%; inconclusive = mostly about -30% to -49%
#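 THP-1 cells pretreated 1 hr with compounds (up to 57.5 uM final), then stimulated with LPS (250 ng/mL final) plus ATP (1.25 mM final); secreted IL-1B measured by AlphaLISA after 16 hr, decreased signal indicating inhibition.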
# HT1080NT lethal: kills 2HG-producing HT-1080-NT fibrosarcoma cells; hit rate 1.6% among 360,000; Potency, µM (series often up to 46.1 µM), for the others: at the top dose activity, negative = less viability, actives largely listed as cytotoxic; HT-1080-NT fibrosarcoma viability, CellTiter-Glo ATP luminescence, 48 h;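 also: NT is the 2HG producing partner of a matched IDH1 knockdown line; potency is read from the fitted curve at half-maximal effect; 0% = DMSO-treated cells and -100% = media-only wells without cells; nearly all actives have a fitted effect of over 55% in size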
#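 A 48-hour cytotoxicity screen used HT-1080-NT cells plated 2 hours before compound delivery. ATP-based CellTiter-Glo luminescence measured viability, normalized to DMSO and no-cell controls.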
# An asterisk follows results filed as active; ? = inconclusive; · = no result given; [ ] = remark or other dose. Unless noted, calls follow the shape of the dose curve; as a rule, active = well fitted curve in the direction sought with a large enough effect; inconclusive = small, poorly fitted or top-dose-only effect, or another doubt; inactive = no such curve, though single readings can be large; an effect the other way counts as inactive or inconclusive. Unless noted, % is scaled to controls: 0 for no effect and ±100 for the full control effect.
SMILES,DT40 TDP1 no CPT,12-LOX inh,HT1080 IDH1KD tx,TDP1 cell CPT,IL-1B inflam inh,HT1080NT lethal
O=C(Nc1ccc(Br)cc1Cl)c1cnccn1,-21%,32µM*,?,-29%,7,-2%[9.24 µM]
COc1ccc2cc3cc(C(=O)NCc4ccc5c(c4)OCO5)oc3nc2c1,-27%,?,1%,-6%,-20,6%
CSc1nc2nc3c(c(=O)n2[nH]1)CN(Cc1ccccc1)CC3,?,34%,-12%,26µM*,0,-5%
CC(C)C[C@H]1COc2cc(N3CCCC3)ccc2S(=O)(=O)N1,·,-11%,·,·,·,·
O=C1NC(=S)SC1=Cc1ccccc1Br,?,?,?,?,-10,?
COc1ccc(CNC(=O)c2sc(=O)n(Cc3cc(Cl)ccc3OC)c2C)cc1,16µM*,14%,-1%,?,-19,-4%
CCn1nccc1C(=O)N1CCCN(S(C)(=O)=O)c2ccccc21,·,-9%,·,·,·,·
Cc1cc(C)cc(NC(=O)CSc2nc(=O)n(CCCN3CCOCC3)c3c2CCCC3)c1,?,-18%,-6%,-26%,-52*,1%
CCCCN(C)c1ncnc2c1cnn2-c1cccc(Cl)c1,16µM*,?,·,23µM*,·,·
C[C@@H](NC(=O)c1ccc2c(c1)OCO2)c1onc(-c2ccc(F)cc2)c1C(=O)O,·,-2%[176 µM],·,·,·,·
Cc1cc(OC(=O)c2ccc(CSc3ccc(Cl)cc3)cc2)cc(C(C)C)c1,·,-1%,·,·,·,·
COc1ccc(C(C(=O)NC(C)(C)C)n2c(-c3ccccc3Br)nc3cc(C)c(C)cc32)cc1 (configuration not stated),·,-19%,·,·,·,·
COC(=O)C1=C(C(=O)OC)[C@@H]2N(C)c3ccc(OC)cc3[C@@]23C[C@@H](C(=O)OC)N(C(=O)c2cc(C)oc2C)C3=N1,?,·,-13%,23µM*,19,-11%
Cc1cccc(N2CCN(c3nc4ccccc4n4cnnc34)CC2)c1C,?,?,-1%,26µM*,6,1%
CCOC(=O)C1C(=O)C=C(/C=C/c2ccccc2)CC1c1ccc(Cl)cc1 (configuration not stated),?,29%,-7%,29µM*,-26,-4%
O=S(=O)(Nc1ccccc1N1CCOCC1)c1ccccc1C(F)(F)F,18µM*,-11%,0%,?,40,4%
Cc1ccc(C)c(N2CCN(C(=O)C3CCN(S(=O)(=O)c4c(C)noc4C)CC3)CC2)c1,8.2µM*,-8%,18µM*,10µM*,?,-25%
Cc1ccc(Sc2c(CO)c(-c3ccccc3)nn2C)cc1,0.73µM*,-11%,1.2µM*,1.2µM*,-11,0.73µM*
NS(=O)(=O)c1ccc(Nc2ccc([N+](=O)[O-])c3nonc23)cc1,-17%,-17%,-5%,-24%,36,0%
CCCCCc1cc(=O)oc2c(C(CCN3CCN(c4ccccc4)CC3)c3ccc(N(C)C)cc3)c(OC)cc(OC)c12 (configuration not stated),?,-5%,-4%,21µM*,-16,-3%
CCCc1nnc2sc(-c3ccc(CNC(=O)c4ccc(OC)c(Br)c4)cc3)nn12,·,7%,·,·,·,·
Cc1csc(SCC(=O)c2ccc3c(c2)CCO3)n1,·,-9%,·,·,·,·
